A number with no mark means an inactive call. Inconclusive results are not listed. Entries that show only a call come without a potency. Calls of active or inactive are those of the source. Unless noted, calls follow the shape of the dose curve; as a rule, active = well fitted curve in the direction sought with a large enough effect in the repeat runs; inconclusive = weak or mixed curves; inactive = no such curve, though single readings can be large; an effect the other way counts as inactive or inconclusive.
Key:
[1] = qHTS assay to identify small molecule agonists of the hypoxia (HIF-1) signaling pathway - cell viability counter screen (AID 1224844; calls by dose curve; also: nearly all actives have a fitted effect of over 50% in size)
Outline: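 CellTiter-Glo luminescence read-out, 30 min RT, taken in the same wells as the beta-lactamase HRE reporter assay; HRE-bla ME-180 cells, 0.5% dialyzed FBS, 17 hr compound treatment at 37C, 5% CO2.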

[2] = qHTS assay to identify small molecule agonists of H2AX (AID 1224845; active = well fitted activation curve with a large enough effect in the signal ratio in the repeat runs, not every such curve was filed as active; the % refers to the signal ratio)
Outline: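 Phospho-H2AX Ser139 measured by HTRF (ex 320 nm; em 665 and 620 nm) after 24 hr antibody incubation. Compounds, 15 concentrations, 0.76% DMSO, were applied to CHO-K1 cells for 3hr at 37C before lysis.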

[3] = qHTS assay to identify small molecule agonists of the hypoxia (HIF-1) signaling pathway (AID 1224846; active = well fitted activation curve with a large enough effect in the signal ratio in the repeat runs, not every such curve was filed as active; the % refers to the signal ratio)
Outline: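 Beta-lactamase FRET read-out (CCF4-AM substrate) from ME-180 cells carrying an HRE-driven bla reporter, after 17 hrs compound exposure at 37C/5% CO2. Cells were seeded at 2,000 per well in 0.5% dialyzed FBS medium and preincubated 5 hrs.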

[4] = qHTS assay to identify small molecule agonists of H2AX - cell viability counter screen (AID 1224847; calls by dose curve;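 also: wild-type CHO-K1 cells; top concentration of the series differs between compounds; nearly all actives have a fitted effect of over 30% in size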)
Outline: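 CHO-K1 cells plated overnight at 37C, then exposed 3 h at 37C to compounds at 15 concentrations (0.76% DMSO final). Viability by CellTiter-Glo luminescence after 30 min at room temperature.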

[5] = qHTS RealTime-Glo MT Cell Viability Assay in HepG2 cells - 24 hour (AID 1224867); also: nearly all actives have a fitted effect of over 50% in size
Outline: (§1)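 Viability was tracked continuously by NanoLuc luminescence from prosubstrate reduced by living HepG2 cells, at successive time points over 40 h of compound exposure. Cells with reagent were preincubated 5 h at 37 °C before compound addition.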

[6] = qHTS RealTime-Glo MT Cell Viability Assay in HEK293 cells - 32 hour (AID 1224868); also: top concentration of the series differs between compounds; nearly all actives have a fitted effect of over 50% in size
Outline: (§2)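 Viability tracked continuously by luminescence as live cells reduce a prosubstrate for NanoLuc; HEK293 cells preincubated 5 h, compound-treated at 37 C, and read at 0, 8, 16, 24, 32 and 40 h.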

[7] = A CellTox Green Cytotoxicity Assay to monitor cytotoxicity in HEK293 cells - 0 hour (AID 1224869); also: nearly all actives have a fitted effect of over 50% in size
Outline: (§3)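 Read-out: fluorescence of a cell-impermeant cyanine dye staining DNA of dead cells, proportional to cytotoxicity. HEK293, 600 cells/well with reagent, compound (23 nL DMSO) added after 5 h; reads at 0, 8, 16, 24, 32, 40 h.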

[8] = qHTS RealTime-Glo MT Cell Viability Assay in HepG2 cells - 40 hour (AID 1224870); also: nearly all actives have a fitted effect of over 50% in size
Outline: (§4)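 Real-time viability: cells seeded at 600 per well together with NanoLuc and cell-permeant prosubstrate, compounds added after 5 h incubation. Luminescence tracked at 0, 8, 16, 24, 32 and 40 h of exposure.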

[9] = A CellTox Green Cytotoxicity Assay to monitor cytotoxicity in HEK293 cells - 40 hour (AID 1224871); also: nearly all actives have a fitted effect of over 45% in size; also: potency is read from the fitted curve at half-maximal effect
Outline: as §3

[10] = qHTS RealTime-Glo MT Cell Viability Assay in HEK293 cells - 16 hour (AID 1224872)
Outline: as §2

[11] = qHTS RealTime-Glo MT Cell Viability Assay in HepG2 cells - 8 hour (AID 1224873); also: nearly all actives have a fitted effect of over 55% in size
Outline: as §4

[12] = qHTS RealTime-Glo MT Cell Viability Assay in HEK293 cells - 40 hour (AID 1224874); conditions: RealTime-Glo luminescence; max response: hits give low values; also: nearly all actives have a fitted effect of over 50% in size
Outline: (§5)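 Luminescence readout at each listed time point; HEK293, 600 cells/well, RealTime-Glo MT reagent added with cells; compounds pinned (23 nL in DMSO) after 5 h at 37 C; continuous culture at 37 C.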

[13] = A CellTox Green Cytotoxicity Assay to monitor cytotoxicity in HEK293 cells - 24 hour (AID 1224875); also: series mostly up to about 77 µM; nearly all actives have a fitted effect of over 45% in size
Outline: as §3

[14] = A CellTox Green Cytotoxicity Assay to monitor cytotoxicity in HepG2 cells - 16 hour (AID 1224876); also: nearly all actives have a fitted effect of over 45% in size
Outline: (§6)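 HepG2, 600 cells/well premixed w/ CellTox Green; 5 h settle, 37 C/5% CO2; pintool cpd add (DMSO); 37 C, 40 h; fluorescence read at 0, 8, 16, 24, 32, 40 h.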

[15] = qHTS RealTime-Glo MT Cell Viability Assay in HepG2 cells - 32 hour (AID 1224877); also: nearly all actives have a fitted effect of over 55% in size
Outline: as §1

[16] = A CellTox Green Cytotoxicity Assay to monitor cytotoxicity in HepG2 cells - 24 hour (AID 1224878); also: nearly all actives have a fitted effect of over 45% in size
Outline: as §6

[17] = qHTS RealTime-Glo MT Cell Viability Assay in HEK293 cells - 0 hour (AID 1224880)
Outline: as §5

[18] = A CellTox Green Cytotoxicity Assay to monitor cytotoxicity in HepG2 cells - 40 hour (AID 1224879); also: nearly all actives have a fitted effect of over 40% in size
Outline: as §6

Row | SMILES | Potency [1] | Potency [2] | outcome [3] | outcome [4] | outcome [5] | Potency [6] | outcome [7] | Potency [8] | Potency [9] | Potency [10] | outcome [11] | max response [12] [%] | outcome [13] | outcome [14] | Potency [15] | outcome [16] | Potency [17] | Potency [18]
1 | CC(=O)N1C[C@H](O)C[C@H]1C(=O)O | inactive | inactive | inactive | inactive | inactive | inactive | inactive | inactive | inactive | inactive | inactive | 6.07 | inactive | inactive | inactive | inactive | inactive | 
2 | CCOC(=O)COc1cc(-n2ncc(C(F)(F)F)c(C)c2=O)c(F)cc1Cl | inactive | inactive | inactive | inactive | inactive | inactive | inactive | inactive | inactive | inactive | inactive | -4.34 | inactive | inactive | inactive | inactive | inactive | inactive
3 | C1CCC2(CCCCO2)OC1 | inactive | inactive | inactive | inactive | inactive | inactive | inactive | inactive | inactive | inactive | inactive | -6.53 | inactive | inactive | inactive | inactive | inactive | inactive
4 | CC(C)(CCC(=O)O)C(=O)O | inactive | inactive | inactive | inactive | inactive | inactive | inactive | inactive | inactive | inactive | inactive | 0.835 | inactive | inactive | inactive | inactive | inactive | 
5 | C=CN1CCCCCC1=O | inactive | inactive | inactive | inactive | inactive | inactive | inactive | inactive | inactive |  | inactive | 3.47 | inactive | inactive | inactive | inactive | inactive | inactive
6 | [Ca+2] | inactive | inactive | inactive | inactive | inactive | inactive | inactive | inactive | inactive |  | inactive | 5.91 | inactive | inactive | inactive | inactive | inactive | inactive
7 | CCCCc1nc(Cl)c(CO)n1Cc1ccc(-c2ccccc2-c2nn[nH]n2)cc1 | inactive | inactive | inactive | inactive | inactive | inactive | inactive | inactive | inactive |  | inactive | -16.9 | inactive | inactive | inactive | inactive |  | inactive
8 | C=C[Si](OC(C)=O)(OC(C)=O)OC(C)=O | inactive | inactive | inactive | inactive | inactive | inactive | inactive | inactive | inactive | inactive | inactive | 4.65 | inactive | inactive | inactive | inactive | inactive | inactive
9 | CN(C)CCCN(C)CCCN(C)C | inactive | inactive | inactive | inactive | inactive | inactive | inactive | inactive | inactive | inactive | inactive | -6.89 | inactive | inactive | inactive | inactive | inactive | inactive
10 | C1CCC2=NCCCN2CC1 | inactive | inactive | inactive | inactive | inactive | inactive | inactive | inactive | inactive |  | inactive | 20.2 | inactive | inactive | inactive | inactive | inactive | inactive
11 | CC(C)(C)C(=O)Oc1ccc(S(=O)(=O)Nc2ccccc2C(=O)NCC(=O)O)cc1 | inactive | inactive | inactive | inactive | inactive | inactive | inactive | inactive | inactive |  | inactive | 7.92 | inactive | inactive | inactive | inactive | inactive | inactive
12 | CCCCCCCCCCCCCCCCCCO | inactive | inactive | inactive | inactive | inactive | inactive | inactive | inactive | inactive | inactive | inactive | -1.19 | inactive | inactive | inactive | inactive | inactive | inactive
13 | c1ccc(Cc2ccccc2)cc1 | inactive | inactive | inactive | inactive | inactive | inactive | inactive | inactive | 34.7 µM (active) |  | inactive | -0.7 | inactive | inactive | inactive | inactive | inactive | inactive
14 | Cc1coc2ccccc2c1=O | inactive | inactive | inactive | inactive | inactive | inactive | inactive | inactive | inactive |  | inactive | -0.146 | inactive | inactive | inactive | inactive | inactive | inactive

— PubChem BioAssay (Tox21)
